The record followed here is PubChem BioAssay (NCATS).

Values joined by “and” are separate entries in the source; they are usually repeats but may differ in a detail not shown here. Equal values may be shown once. Results filed as inconclusive are left out. Where a structure was tested more than once in an assay, its records may differ in their call. Active and inactive are the calls of the source. The call rests on the fitted dose curve; in most records, active means well fitted curve in the direction sought with a large enough effect; inconclusive means small, poorly fitted or top-dose-only effect, or another doubt; inactive means no such curve, though single readings can be large; an effect the other way counts as inactive or inconclusive.

Test [1] has as its target Glutathione peroxidase 1 (Homo sapiens) (UniProt P07203). The test can be described thus: Primary qHTS Assay for Inhibitors of Recombinant Selenoprotein Glutathione Peroxidase 1 (GPX1) (AID 1845191). Further: nearly all actives have a fitted effect of over 65% in size. On activity, negative = inhibition: on the % scale 0 is the no-effect control and ±100 the full control effect. The procedure, abridged: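 GPX1 10 nM, GR 100 nM, GSH 1 mM, NADPH 0.5 mM, CHP 0.5 mM (final). 30-min cpd preincubation, RT. Ex340/Em450 read t=0, t=15 min.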
(In general: Quantitative high-throughput screening tests each substance at several concentrations.)

Test [2] addresses Phospholipid hydroperoxide glutathione peroxidase GPX4 (Homo sapiens) (UniProt P36969). Nature of the test: Primary qHTS Assay for Inhibitors of Recombinant Selenoprotein Glutathione Peroxidase 4 (GPX4) (AID 1845192). Further: nearly all actives have a fitted effect of over 65% in size. Further: potency means the concentration at half of the fitted maximal effect. On activity change, negative = inhibition: series mostly up to about 50 µM; on the % scale 0 is the no-effect control and ±100 the full control effect. Summed up:
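qHTS, GR-coupled: GPX4 200 nM + cpd 30 min RT → GSH 1 mM, NADPH 0.5 mM, GR 100 nM → CHP 0.5 mM start; fluor 340/450 at t0 and t15 min; no-enzyme wells as control.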

Test [3] addresses Luciferin 4-monooxygenase (Photinus pyralis) (UniProt P08659). The test can be described thus: Primary firefly luciferase (FLuc) qHTS assay for identification of artifact compounds. (AID 1845220). Further: nearly all actives have a fitted effect of over 60% in size.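 On activity change, negative = inhibition: series mostly up to about 54 µM; plate controls were DMSO vehicle for no effect and no enzyme for full effect.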 The procedure, abridged: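 In this counter-screen for luciferase artifacts, test compounds met substrate (10 uM each luciferin and ATP) before 10 nM enzyme started the reaction. Light output was measured 5 min later.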

A short description of test [4]: Primary fluorescence-based thiol-reactive (MSTI) qHTS assay for identification of artifact compounds. (AID 1845221). Further: nearly all actives have a fitted effect of over 65% in size. Further: potency means the concentration at half of the fitted maximal effect.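 On activity change, negative = thiol reactive: series mostly up to about 54 µM; thiol-reactive compounds lower the probe fluorescence signal.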 The procedure, abridged:
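qHTS titration of compound; 4 uM MSTI, PBS pH 7.4, 2% DMSO; 1 h RT, dark; fluorescence 525/598 nm; normalized to Acetyl-MSTI and MSTI; 4-parameter Hill fit.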

For test [5], the system named is Nanoluciferase (engineered Oplophorus gracilirostris luciferase). The test can be described thus: Primary Nanoluciferase (NLuc) qHTS assay for identification of artifact compounds. (AID 1845222).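 Further: NLuc secreted into diluted conditioned medium of S16 cells; series mostly up to about 54 µM.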 Summed up: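 Using secreted nanoluciferase in S16 culture medium (0.22 um filtered, 1:55 dilution), compounds were preincubated 15 min at RT. Signal was generated with Nano-Glo reagent (1:100) over 5 min.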

Chain of Glutathione peroxidase 1 (Homo sapiens) (P07203 whole entry, looked up): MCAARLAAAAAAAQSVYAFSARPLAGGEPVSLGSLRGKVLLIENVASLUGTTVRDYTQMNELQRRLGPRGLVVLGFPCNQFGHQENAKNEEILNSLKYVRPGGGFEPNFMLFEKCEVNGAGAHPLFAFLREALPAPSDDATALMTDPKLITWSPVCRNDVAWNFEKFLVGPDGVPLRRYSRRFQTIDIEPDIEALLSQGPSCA
Chain of Phospholipid hydroperoxide glutathione peroxidase GPX4 (Homo sapiens) (P36969 whole entry, looked up): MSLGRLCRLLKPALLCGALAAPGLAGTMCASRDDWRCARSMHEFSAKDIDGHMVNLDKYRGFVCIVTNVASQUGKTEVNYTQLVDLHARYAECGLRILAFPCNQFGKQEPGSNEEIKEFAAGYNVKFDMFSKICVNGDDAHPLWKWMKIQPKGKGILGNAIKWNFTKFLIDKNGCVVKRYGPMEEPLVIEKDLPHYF

Regarding `COc1ccc(S(=O)(=O)Nc2c(C)cc(C)cc2C)cc1`, the Potency entry in test [1], in test [2], in test [3], in test [4] and in test [5] was “inactive” throughout.

Regarding `COc1c(C)cnc(Cn2cc(C#CCC(C)(C)O)c3c(Cl)nc(N)nc32)c1C`, the Potency result in test [1], in test [2], in test [3], in test [4] and in test [5] was “inactive” in each case.

Take `Cc1ccccc1C(C(=O)NC1CCCCC1)N(C(=O)Cn1cnc2ccccc21)c1cccc(F)c1` (stereo not given): the Potency result in test [1], in test [2], in test [3], in test [4] and in test [5] was “inactive” throughout.

For the compound `CC(C)(C)Sc1c(CC(C)(C)C(=O)O)n(Cc2ccc(Cl)cc2)c2ccc(OCc3ccc4ccccc4n3)cc12`, the Potency entry in test [1], in test [3], in test [4] and in test [5] was “inactive” throughout. Moreover, the Potency entry in test [2] is “inactive and 8.06 µM (active)”.

With `C[C@@H](NC(=O)c1ccc(C#Cc2cccc(F)c2)cn1)C(C)(C)O`, the Potency entry in test [1], in test [2], in test [3], in test [4] and in test [5] was “inactive” in each case.

For `C=C[C@@]12COC(=O)C(=C)[C@@H]1[C@@H](O)[C@H](C(=C)C(=O)OC)[C@@H](O)C2`, the Potency entry in test [1], in test [2], in test [3], in test [4] and in test [5] was “inactive” in each case.

In the case of `CC(C)c1ccc(NC(=O)Cn2cnc3c2c(=O)n(C)c(=O)n3C)cc1`, the Potency entry in test [1], in test [2], in test [3], in test [4] and in test [5] was “inactive” each time.

Regarding `CN1CCN(C(=O)CN[C@@H]2C[C@H]2c2ccc(OCc3ccccc3)cc2)CC1`, the Potency result in test [1], in test [2], in test [3], in test [4] and in test [5] was “inactive” each time.

Consider `C[C@H](Nc1cc2c(-c3ccc4c(c3)OCO4)noc2cn1)c1ccccc1`, for which the Potency entry in test [1], in test [2], in test [3], in test [4] and in test [5] was “inactive” throughout.

For the compound `COc1cc2ncnc(Oc3ccc(CC(=O)Nc4cnn(C(C)C)c4)cc3)c2cc1OC`, the Potency entry in test [1], in test [2], in test [3], in test [4] and in test [5] was “inactive” each time.

For `NC(=O)C1=CC2C3C=CC2C(OC3=O)O1` (stereo not given), the Potency entry in test [1], in test [2], in test [3] and in test [5] was “inactive” each time. In test [4], the Potency is 15.8 µM (active).

As for `CCNC(=O)C#Cc1ccc2c(C(=Nc3ccc(CN(C)C)cc3)c3ccccc3)c(O)[nH]c2c1`, the Potency entry in test [1], in test [2], in test [3], in test [4] and in test [5] was “inactive” each time.

For the compound `Cc1cc(F)c(C(=O)Nc2cccc(-c3nncn3C(C)C)n2)cc1-n1cnc(C2CC2)c1`, the Potency entry in test [1], in test [2], in test [3], in test [4] and in test [5] was “inactive” throughout.

`CC(O)(C(=O)O)C1CCC2(C)C1CCC1(C)C2CCC2C3(C)CCC(O)C(C)(COC4OC(CO)C(O)C(O)C4O)C3CCC21C` (stereo not given): the Potency result in test [1], in test [2], in test [3], in test [4] and in test [5] was “inactive” each time.

Regarding `C/C=C(\C)C(=O)O[C@H]1C=C(CO)C(=O)[C@H](OC(C)=O)[C@H]1C(C)C`, the Potency entry in test [1], in test [2], in test [3], in test [4] and in test [5] was “inactive” in each case.

Regarding `CCN(CC)CCCS(=O)(=O)N[C@H](CCc1ccccc1)c1nc(Cc2ccc(Br)cc2)no1`, the Potency entry in test [1], in test [2], in test [3], in test [4] and in test [5] was “inactive” in each case.

As for `C=C1C(=O)O[C@@H]2/C=C(\C)CC/C=C(/C=O)[C@H](OC)[C@@H](OC(=O)C(C)C)[C@@H]12`, the Potency result in test [1], in test [2], in test [3], in test [4] and in test [5] was “inactive” in each case.

Regarding `C=C(C)C1CCC2(C(=O)O)CCC3(C)C(CCC4C5(C)C(C=O)C(O)C(C)(C)C5CCC43C)C12` (stereo not given), the Potency result in test [1], in test [2], in test [3], in test [4] and in test [5] was “inactive” each time.

With `C[C@@H](O[C@H]1OCCN(Cc2nn(P(=O)(O)O)c(=O)[nH]2)[C@H]1c1ccc(F)cc1)c1cc(C(F)(F)F)cc(C(F)(F)F)c1`, the Potency entry in test [1], in test [2], in test [3], in test [4] and in test [5] was “inactive” each time.

`CC(C)(O)c1ccc2c(c1)ncn2-c1cccc(-c2ccccc2C#N)c1`: the Potency result in test [1], in test [2], in test [3], in test [4] and in test [5] was “inactive” in each case.

For `O=c1[nH]c([C@@H]2CCCN2)nc2c1oc1ccc(Cl)cc12`, the Potency entry in test [1], in test [2], in test [3], in test [4] and in test [5] was “inactive” in each case.

In the case of `Cc1ccccc1CN1CCn2c1nc1c(c2=O)CN(Cc2ccccc2)CC1`, the Potency entry in test [1], in test [2], in test [3], in test [4] and in test [5] was “inactive” in each case.

On to `CC(C)CCNc1ncccc1C(=O)N1CCN(Cc2ccccc2)CC1`, for which the Potency result in test [1], in test [2], in test [3], in test [4] and in test [5] was “inactive” throughout.

Consider `CC12CCC3C1C(c1c(cc(O)c(C(=O)c4ccccc4)c1O)O2)C3(C)C` (stereo not given), for which the Potency result in test [1], in test [2], in test [3], in test [4] and in test [5] was “inactive” in each case.

In the case of `C=C1C(=O)O[C@@H]2C=C(COC(C)=O)CC/C=C(\CO)CC[C@@H]12`, the Potency result in test [1], in test [2], in test [3], in test [4] and in test [5] was “inactive” each time.

As for `C/C=C(/C=C(C)/C=C/C=C/C=C(\C)C(=O)C12OC1C(O)(CCO)NC2=O)C(=O)OC` (stereo not given), the Potency entry in test [1], in test [2], in test [3], in test [4] and in test [5] was “inactive” throughout.

On to `COc1ccc(CN2CCN(CCCSc3cc(C(C)(C)C)c(O)c(C(C)(C)C)c3)CC2)c(OC)c1OC`, for which the Potency entry in test [1] and in test [2] was “inactive” throughout. For the same compound, in test [3], the activity change, negative = inhibition was 3.48% [at 11.6 µM] (inactive). The activity change, negative = thiol reactive in test [4] was 2.62% [at 11.5 µM] (inactive). In addition, the activity, negative = inhibition in test [5] is 3.22% [at 11.6 µM] (inactive).
